This note sets out measurements from PubChem BioAssay (NCATS).

Experiment [1] concerns the target Lysosomal acid glucosylceramidase (Homo sapiens) (UniProt P04062). As to the kind of experiment: Glucocerebrosidase-p2 (AID 348; in the data active = potency below about 10 µM; note: potency is the fitted concentration of half-maximal effect). The note with it: purified GBA, blue fluorogenic substrate, 40 min. A digest of the protocol: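 Normal human glucocerebrosidase (0.2 nM) with blue fluorogenic substrate (80 uM final) in citrate/phosphate pH 5.9 with 10mM sodium taurocholate, 0.01% tween-20; 40 min RT, NaOH/glycine stop; fluorescence Ex 365/Em 440; AC50 from a titration from 0.6 nM upwards.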

Experiment [2] can be described thus: Stat Signaling Pathway (AID 446).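 Note: ME-180 cervical cancer cells given 40 pM IL-6 alongside compound; SIE-controlled beta-lactamase reporter measured as 460/530 nm FRET emission ratio; % is set by controls: 0 for no effect and ±100 for the full control effect.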 The note with it: ME-180 SIE beta-lactamase reporter, IL-6 stimulated, 5 h; at 7.69 µM (top of the series) unless noted. A digest of the protocol: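 Normalization used AC90 stimulation (300 pM IL-6) and AC90 inhibition (125 nM pan-JAK inhibitor at 40 pM IL-6). The underlying signal is SIE-driven beta-lactamase in ME-180 cells after 5 h IL-6 exposure with compound.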

The target in experiment [3] is Glucocorticoid receptor (Homo sapiens) (UniProt P04150). The experiment is described as follows: GR-EFC Redistribution (AID 451; calls by dose curve; note: potency is the fitted concentration of half-maximal effect). The note with it: CHO-K1 GR-EFC translocation, beta-gal luminescence, 2 h. An outline of the steps:
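CHO-K1 cells expressing nuclear EA and GR-ED fragments of b-gal; compounds titrated up to 46 uM final, 2 h at 37 C. GR nuclear translocation read as complemented b-gal luminescence after 1 h RT detection.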

The target of experiment [4] is Mitogen-activated protein kinase 10 (Mus musculus) (UniProt Q61831). The experiment is described as follows: JNK3 AlphaScreen Assay (AID 530).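 Note: kinase came from lysate of stimulated human HepG2 cells; signal reports phosphorylation of biotinylated GST-cJun 1-79 at Ser73 with 10 µM ATP; % is set by controls: 0 for no effect and ±100 for the full control effect.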 To be noted: JNK3 lysate, c-Jun phosphorylation; series mostly up to 57.1 µM. An outline of the steps: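 Activity was read by AlphaScreen after JNK3-containing HepG2 lysate (cytokine pre-activated) phosphorylated biotinylated GST-cJun with 10 uM ATP at room temperature. Phospho-Ser73 cJun antibody with Protein-A acceptor beads provided detection.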
On the technique in general: Bead proximity is the source of the signal in Alpha formats.

Experiment [5] can be described thus: Primary qHTS for small molecule stabilizers of the endoplasmic reticulum resident proteome: Secreted ER Calcium Modulated Protein (SERCaMP) assay (AID 1508630; active = well fitted curve in the direction sought with a large enough effect; an effect the other way counts as inactive or inconclusive; note: % is set by controls: 0 for no effect and ±100 for the full control effect). To be noted: SH-SY5Y GLuc-SERCaMP (Gaussia luciferase released on ER calcium loss) secretion, thapsigargin, luminescence; series mostly up to 38.4 µM. A digest of the protocol:
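The SH-SY5Y reporter protocol was run at 3 concentrations up to 38.3 uM (primary) or 11 concentrations (follow-up): 16 h compound, 100 nM thapsigargin for 4 h, then extracellular luciferase luminescence.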
(In qHTS, concentration-response curves come from the screen itself.)

In experiment [6] the target is Cytochrome P450 1A2 (Homo sapiens) (UniProt P05177). The experiment is described as follows: p450-cyp1a2 (AID 410; calls by dose curve; note: potency is the fitted concentration of half-maximal effect). To be noted: recombinant CYP1A2, luciferin-ME demethylation, luminescence; series mostly up to 57 µM. A digest of the protocol: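 O-Demethylation of luciferin 6' methyl ether by human CYP1A2 is monitored as luciferase luminescence. Substrate sits at Km (100uM); enzyme is 20nM. Values are scaled to 57 uM furafylline as maximal inhibition.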

Experiment [7] addresses Glucocorticoid receptor (Homo sapiens) (UniProt P04150). The experiment is described as follows: GR-GFP Redistribution (AID 450;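 active = compounds whose dose series gives a full or clear partial fitted curve of increased nuclear translocation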; note: potency is the fitted concentration of half-maximal effect). To be noted: U2OS GR-GFP nuclear translocation, laser cytometry, 2 h.
In experiment [8] the target is 3',5'-cyclic-AMP phosphodiesterase 4B (Homo sapiens) (UniProt Q07343). The experiment is described as follows: qHTS Assay for Inhibitors of PDE-IV (AID 607; active = well fitted activation curve with a large enough effect in the main read-out, with a control signal flat, not every such curve was filed as active; note: % of control where 0% means no effect). The note with it: HEK293 ACTOne CNG channel cells, membrane potential fluorescence; series mostly up to 22.9 µM. A digest of the protocol: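 HEK293 ACTOne cells with CNG channel (1000/well), endogenous PDE4; membrane potential dye, compounds up to 22.9 uM final. Fluorescence Ex 535/Em 590; RO 20-1724 (100 uM final) as reference.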

Experiment [9] concerns the target Cytochrome P450 3A4 (Homo sapiens) (UniProt P08684). As to the kind of experiment: qHTS Assay for Activators of Cytochrome P450 3A4 (AID 885; active = well fitted curve in the direction sought with a large enough effect; an effect the other way counts as inactive or inconclusive; note: nearly all actives have a fitted effect of over 65% in size). To be noted: recombinant CYP3A4, Luciferin-PPXE luminescence, 60 min; series mostly up to 57.1 µM. A digest of the protocol: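 Human CYP3A4 dealkylates Luciferin-PPXE to luciferin, which luciferase detection converts to light. Substrate was at its KM (25uM), buffer 200mM KPO4, reaction 60 min at RT.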

Experiment [10] can be described thus: NFAT Signaling Pathway (AID 444).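 Note: carbachol stimulus at about its EC50 of 1 µM final; % is set by controls: 0 for no effect and ±100 for the full control effect.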 To be noted: Jurkat NFAT-bla M1, carbachol, beta-lactamase ratio, 5 h; at 7.69 µM (top of the series) unless noted. A digest of the protocol: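 Jurkat cells with NFAT-driven β-lactamase reporter and co-expressed M1 receptor, stimulated with carbachol (final 1 uM, ~EC50), compound titration, 5 h at 37 °C. CCF4 loaded 1 h at RT; 460/530 nm ratio gave %activity and AC50.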

A short description of experiment [11]: AP1 Signaling Pathway (AID 357). The note with it: ME-180 (cervical carcinoma) AP-1-bla reporter, EGF-induced, beta-lactamase ratio, 5 h; at 7.69 µM (top of the series) unless noted. An outline of the steps:
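First, ME-180 AP-1-bla cells were cultured overnight at 37 °C in low-serum Opti-MEM. Next, titrated compounds with EC50 EGF were incubated 5 hours. Finally, CCF4 was added for 2.5 hours and the 460/530 nm ratio recorded.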

Experiment [12] concerns the target Cytochrome P450 3A4 (Homo sapiens) (UniProt P08684). As to the kind of experiment: qHTS Assay for Inhibitors and Substrates of Cytochrome P450 3A4 (AID 884; active = well fitted curve in the direction sought with a large enough effect; an effect the other way counts as inactive or inconclusive; note: potency is the fitted concentration of half-maximal effect; nearly all actives have a fitted effect of over 50% in size). To be noted: recombinant CYP3A4, Luciferin-PPXE luminescence; series mostly up to 57.1 µM. An outline of the steps: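 Luminescent readout of luciferin produced by CYP3A4 (20 nM) dealkylation of Luciferin-PPXE, 25 uM (its KM). NADPH-driven reaction ran 60 min at RT after 10 min compound preincubation; data scaled to 57 uM ketoconazole as 100% inhibition.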

A number with no mark means an inactive call. Inconclusive results are not listed. Active and inactive are the calls of the source. Unless noted, calls come from the whole dose curve; as a rule, active = well fitted curve in either direction with a large enough effect (not every such curve was filed as active); inconclusive = small, poorly fitted or top-dose-only effect, or another doubt; inactive = flat fitted curve, though single readings scatter. A value given as a limit tells only on which side of the number the result lay.

Cytochrome P450 1A2 (Homo sapiens), sequence (P05177 whole entry, looked up): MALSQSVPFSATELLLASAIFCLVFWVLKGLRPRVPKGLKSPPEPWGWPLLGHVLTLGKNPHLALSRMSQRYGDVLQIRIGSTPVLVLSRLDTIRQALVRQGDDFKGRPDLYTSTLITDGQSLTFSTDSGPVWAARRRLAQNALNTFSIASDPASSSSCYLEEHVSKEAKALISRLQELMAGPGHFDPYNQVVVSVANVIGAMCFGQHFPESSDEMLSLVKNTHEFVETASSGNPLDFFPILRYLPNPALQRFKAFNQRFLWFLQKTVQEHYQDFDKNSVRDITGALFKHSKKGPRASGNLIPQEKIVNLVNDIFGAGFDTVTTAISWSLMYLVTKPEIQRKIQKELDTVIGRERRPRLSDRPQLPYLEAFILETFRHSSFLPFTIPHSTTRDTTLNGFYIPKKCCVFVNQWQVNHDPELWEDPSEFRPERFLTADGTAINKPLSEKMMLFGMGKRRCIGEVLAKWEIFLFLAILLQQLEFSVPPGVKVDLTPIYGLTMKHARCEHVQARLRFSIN
Lysosomal acid glucosylceramidase (Homo sapiens), sequence (P04062 whole entry, looked up): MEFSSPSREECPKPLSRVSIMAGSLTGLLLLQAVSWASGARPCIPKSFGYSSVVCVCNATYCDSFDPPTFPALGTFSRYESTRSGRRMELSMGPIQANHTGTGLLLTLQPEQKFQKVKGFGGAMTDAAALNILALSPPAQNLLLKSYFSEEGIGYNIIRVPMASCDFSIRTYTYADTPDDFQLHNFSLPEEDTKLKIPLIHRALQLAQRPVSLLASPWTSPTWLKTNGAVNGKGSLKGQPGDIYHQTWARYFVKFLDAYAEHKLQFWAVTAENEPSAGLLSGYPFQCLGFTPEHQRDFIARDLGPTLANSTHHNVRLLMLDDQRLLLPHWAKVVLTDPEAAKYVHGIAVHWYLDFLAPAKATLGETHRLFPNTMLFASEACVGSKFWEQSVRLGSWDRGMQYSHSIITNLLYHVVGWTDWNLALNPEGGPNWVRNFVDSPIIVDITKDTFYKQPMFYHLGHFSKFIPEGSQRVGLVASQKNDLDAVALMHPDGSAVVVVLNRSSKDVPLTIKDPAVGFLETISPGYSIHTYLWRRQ
Glucocorticoid receptor (Homo sapiens), sequence (P04150 whole entry, looked up, the tested form may be a part): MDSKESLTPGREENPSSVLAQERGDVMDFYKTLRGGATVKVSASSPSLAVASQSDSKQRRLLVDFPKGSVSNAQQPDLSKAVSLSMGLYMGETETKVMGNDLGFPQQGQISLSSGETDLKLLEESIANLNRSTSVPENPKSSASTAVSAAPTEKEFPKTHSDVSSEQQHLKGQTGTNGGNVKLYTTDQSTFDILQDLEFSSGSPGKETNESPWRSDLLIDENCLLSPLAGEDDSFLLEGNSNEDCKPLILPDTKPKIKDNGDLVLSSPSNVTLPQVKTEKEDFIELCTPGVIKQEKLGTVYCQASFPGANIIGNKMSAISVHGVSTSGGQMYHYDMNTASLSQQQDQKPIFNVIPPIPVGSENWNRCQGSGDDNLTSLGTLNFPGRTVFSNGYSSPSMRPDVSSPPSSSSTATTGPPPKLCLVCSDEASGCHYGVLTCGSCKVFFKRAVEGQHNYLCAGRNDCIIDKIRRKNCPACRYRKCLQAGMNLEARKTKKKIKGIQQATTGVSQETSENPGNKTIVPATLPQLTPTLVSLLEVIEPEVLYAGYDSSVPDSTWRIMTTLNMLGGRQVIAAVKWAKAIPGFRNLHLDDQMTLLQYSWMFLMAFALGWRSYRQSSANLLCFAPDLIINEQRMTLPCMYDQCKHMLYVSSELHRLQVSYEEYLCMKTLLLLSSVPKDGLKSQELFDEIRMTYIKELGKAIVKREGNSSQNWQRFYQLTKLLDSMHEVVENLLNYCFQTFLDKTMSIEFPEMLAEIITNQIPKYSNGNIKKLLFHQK
3',5'-cyclic-AMP phosphodiesterase 4B (Homo sapiens), sequence (Q07343 whole entry, looked up): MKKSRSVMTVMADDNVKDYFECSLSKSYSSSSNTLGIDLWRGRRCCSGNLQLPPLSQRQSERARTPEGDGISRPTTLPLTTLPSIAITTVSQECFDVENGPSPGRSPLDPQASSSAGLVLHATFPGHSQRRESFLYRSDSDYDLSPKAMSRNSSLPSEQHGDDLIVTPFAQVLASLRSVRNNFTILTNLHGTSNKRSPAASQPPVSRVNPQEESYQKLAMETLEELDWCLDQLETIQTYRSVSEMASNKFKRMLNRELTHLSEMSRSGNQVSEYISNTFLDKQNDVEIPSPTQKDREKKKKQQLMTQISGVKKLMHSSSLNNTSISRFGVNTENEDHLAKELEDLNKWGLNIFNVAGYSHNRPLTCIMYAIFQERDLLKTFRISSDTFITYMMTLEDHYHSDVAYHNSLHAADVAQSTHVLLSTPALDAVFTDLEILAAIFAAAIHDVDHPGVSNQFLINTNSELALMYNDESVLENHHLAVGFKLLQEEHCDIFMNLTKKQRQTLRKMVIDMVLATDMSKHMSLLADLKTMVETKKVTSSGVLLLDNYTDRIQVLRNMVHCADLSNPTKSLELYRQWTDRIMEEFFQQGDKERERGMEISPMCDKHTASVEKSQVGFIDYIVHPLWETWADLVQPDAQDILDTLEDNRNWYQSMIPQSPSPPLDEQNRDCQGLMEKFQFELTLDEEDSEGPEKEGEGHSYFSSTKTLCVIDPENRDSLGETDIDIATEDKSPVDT
Cytochrome P450 3A4 (Homo sapiens), sequence (P08684 whole entry, looked up): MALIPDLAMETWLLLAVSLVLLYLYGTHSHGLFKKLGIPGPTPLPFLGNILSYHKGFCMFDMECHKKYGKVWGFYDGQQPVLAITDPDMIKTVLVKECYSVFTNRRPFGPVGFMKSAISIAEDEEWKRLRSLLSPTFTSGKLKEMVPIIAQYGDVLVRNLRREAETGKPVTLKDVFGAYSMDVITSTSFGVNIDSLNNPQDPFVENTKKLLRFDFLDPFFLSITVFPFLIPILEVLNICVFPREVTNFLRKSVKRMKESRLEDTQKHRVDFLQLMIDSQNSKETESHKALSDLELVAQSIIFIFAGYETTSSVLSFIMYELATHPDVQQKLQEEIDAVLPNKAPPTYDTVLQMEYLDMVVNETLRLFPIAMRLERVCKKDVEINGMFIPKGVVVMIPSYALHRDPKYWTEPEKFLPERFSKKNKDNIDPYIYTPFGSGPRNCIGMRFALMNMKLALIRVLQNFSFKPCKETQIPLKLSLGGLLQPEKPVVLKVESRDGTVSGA

`O=C(Nc1cccc(F)c1)N1CCCC2(CCN(C(=O)c3cccc(F)c3)CC2)C1`: the values for the Potency in experiment [1] and in experiment [3] were more than 11.4 µM and more than 46 µM, respectively. Besides, the activity, negative = inhibition in experiment [2] is -9.43%. The Potency result in experiment [4] was “inactive”. For the same compound, the outcome in experiment [5] was inactive.

As to `CCNc1ncc2ncc(=O)n(CCc3ccccc3)c2n1`, the Potency in experiment [1] is more than 11.4 µM; in experiment [6], 1 µM (active); in [7], more than 9.22 µM; in experiment [3], more than 46 µM. Besides, the activity, negative = inhibition in experiment [2] is -25.4%. In addition, the Potency entry in [4], in experiment [8] and in experiment [9] was “inactive” in each case. Besides, in experiment [5], the outcome was inactive.

Turning to `CN(C)c1ncc2nc(-c3ccccc3)c(=O)n(C3CC3)c2n1`, the Potency in experiment [1] was more than 11.4 µM; in [6], 2.51 µM (active); in experiment [7], more than 9.22 µM; in experiment [3], more than 46 µM. Also, the outcome in experiment [5] was inactive.

On to `COc1ccc(Oc2ncc3nc(-c4cccs4)c(=O)n(Cc4cccs4)c3n2)cc1`, for which the Potency in experiment [1] was more than 11.4 µM; in experiment [7], more than 9.22 µM; in experiment [3], more than 46 µM. Moreover, in experiment [10], the activity change, negative = inhibition is -3.5%. Further, the Potency result in experiment [4] and in experiment [8] was “inactive” in each case. The outcome in [5] was inactive.

`O=C(c1cccc(F)c1)N1CCC2(CCCN(Cc3cc(C(F)(F)F)cc(C(F)(F)F)c3)C2)CC1`: the Potency is more than 11.4 µM in [1] and more than 46 µM in experiment [3]. Moreover, the Potency entry in experiment [6], in [4], in [8] and in [9] was “inactive” each time. Moreover, the activity, negative = inhibition in experiment [2] is 3.76%. Besides, in experiment [5], the result was inactive.

Regarding `O=c1c(-c2ccc(Cl)cc2)nc2cnc(N3CCOCC3)nc2n1C1CC1`, the activity change, negative = inhibition was 6.61% in experiment [11] and -4.43% in experiment [10]. Besides, the Potency in experiment [6] is 1.26 µM (active); in [7], more than 9.22 µM; in experiment [3] it was more than 46 µM. For the same compound, in experiment [2], the activity, negative = inhibition is 26.7%. The Potency entry in experiment [4] and in experiment [8] was “inactive” in each case. Moreover, the result in experiment [5] was inactive.

As to `O=S(=O)(c1ccccc1)N1CCC2(CCCN(Cc3cc(C(F)(F)F)cc(C(F)(F)F)c3)C2)CC1`, the Potency in experiment [1] is more than 11.4 µM; in [3], more than 46 µM. Further, in experiment [2], the activity, negative = inhibition is 5.03%. For the same compound, the Potency entry in experiment [4] and in experiment [8] was “inactive” throughout. Moreover, the outcome in experiment [5] was inactive.

For the compound `COc1cccc(Cn2c(=O)c(CCc3ccccc3)nc3cnc(OC)nc32)c1`, the activity change, negative = inhibition in experiment [11] was -4.92%; in [10], -14.6%. Also, the Potency was 12.6 µM (active) in experiment [6], more than 9.22 µM in experiment [7], more than 46 µM in experiment [3] and 2.51 µM (active) in [12]. Besides, in experiment [2], the activity, negative = inhibition is 1.12%. The Potency result in experiment [9] was “inactive”. For the same compound, in [5], the result was inactive.

With `O=c1c(-c2ccc(Cl)cc2)nc2cnc(N3CCNCC3)nc2n1Cc1ccc(F)cc1`, the Potency was more than 11.4 µM in experiment [1], 15.8 µM (active) in [6], more than 9.22 µM in experiment [7] and more than 46 µM in [3]. Further, the Potency entry in experiment [8] and in [9] was “inactive” in each case. The outcome in experiment [5] was inactive.

Consider `COc1cccc(Nc2ncc3nc(-c4ccc(Cl)cc4)c(=O)n(CCC#N)c3n2)c1`, for which the Potency in experiment [1] is more than 11.4 µM; in experiment [6] it was 5.01 µM (active); in [3], more than 46 µM. Also, in [2], the activity, negative = inhibition was -26.2%. The Potency entry in experiment [4], in experiment [8] and in experiment [9] was “inactive” each time. The outcome in [5] was inactive.
